A selection: hits, their analogues and other compounds. The true share with any hit is near 12%.
Sfp PPTase inh: inhibitors of Bacillus subtilis Sfp phosphopantetheinyl transferase; AID 1490; Biochemical Sfp PPTase activity, qHTS; 310,000 compounds, 3.5% hits; Q9F4F7; Potency, µM, for the others: largest response in the series, negative = inhibition, usual class: inhibitors;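 also: the enzyme is Sfp with the accession as filed and its product quenches rhodamine fluorescence; 0% = enzyme reaction without inhibitor and -100% = no enzyme wells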
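Fluorescence-quenching assay with 15 nM Sfp, 5 uM rhodamine-CoA and 12.5 uM BHQ-2-labelled ybbR peptide in pH 7.6 Hepes/MgCl2 buffer. Enzyme was pre-incubated with compound for 15 min at room temperature. Rate was taken from the 30-min fluorescence change (525/598 nm).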
G9a inh: G9a (human) methyltransferase inhibition; G9a H3K9 monomethylation, AlphaScreen, 2 h; Q96KQ7; Potency, µM (doses to about 102 µM), for the others: top-dose activity, negative = inhibition, most hits filed as inhibitors; 350,000 compounds, 8.8% hits; also: % is scaled to controls: 0 for no effect and ±100 for the full control effect; nearly all actives have a fitted effect of over 75% in size
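Compounds were preincubated with 20 nM G9a for 15 min, after which biotinylated H3K9 peptide (500 nM) and SAM (20 uM) started a 2 h room-temperature reaction. Monomethylated product was quantified by antibody-based AlphaScreen chemiluminescence.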
HP1b binding inh: HP1-beta chromodomain-methylated histone interaction inhibition. P83916. AlphaScreen HP1-beta / biotin-H3K9me3 peptide binding. Potency, µM (doses to about 114 µM), for the others: at the top dose activity change, negative = inhibition, hits mostly inhibitors. 390,000 compounds, 0.56% hits. AID 540317; also: nearly all actives have a fitted effect of over 70% in size
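HP1-beta protein (50 nM final) preincubated 30 min at room temperature with biotinylated H3(1-18)K9me3 peptide (50 nM) in PBS pH 7.4, 0.01% Tween-20, then compound added for 30 min. AlphaScreen streptavidin donor/nickel chelate acceptor beads (10 ug/mL final), 30 min dark, luminescence read.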
PLK1 PBD inh: blocks phosphopeptide binding to human PLK1 polo-box domain; P53350; Plk1 PBD binding of FITC phosphopeptide, fluorescence polarization; Potency, µM, for the others: max response, negative = inhibition, hits mostly inhibitors; 360,000 compounds, 2.8% hits; AID 720504; also: series mostly up to about 57 µM; % is scaled to controls: 0 for no effect and ±100 for the full control effect; nearly all actives have a fitted effect of over 65% in size
Target sequence (P53350 whole entry, looked up, the tested form may be a part): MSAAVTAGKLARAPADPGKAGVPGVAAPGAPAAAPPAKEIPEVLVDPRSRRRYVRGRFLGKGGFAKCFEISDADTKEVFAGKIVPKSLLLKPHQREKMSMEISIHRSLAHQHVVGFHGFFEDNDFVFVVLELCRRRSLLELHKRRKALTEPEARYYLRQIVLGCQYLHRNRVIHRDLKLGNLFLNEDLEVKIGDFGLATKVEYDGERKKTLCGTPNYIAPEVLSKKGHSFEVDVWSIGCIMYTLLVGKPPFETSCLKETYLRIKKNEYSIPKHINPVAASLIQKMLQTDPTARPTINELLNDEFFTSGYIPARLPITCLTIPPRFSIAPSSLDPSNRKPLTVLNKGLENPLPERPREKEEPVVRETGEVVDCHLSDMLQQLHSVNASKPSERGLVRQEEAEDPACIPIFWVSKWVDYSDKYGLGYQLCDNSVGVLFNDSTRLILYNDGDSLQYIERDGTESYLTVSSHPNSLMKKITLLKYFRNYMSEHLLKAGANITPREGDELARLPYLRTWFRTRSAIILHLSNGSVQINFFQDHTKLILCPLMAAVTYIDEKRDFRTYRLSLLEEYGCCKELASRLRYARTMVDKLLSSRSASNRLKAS
BAZ2B block: BAZ2B (human) inhibition. Q9UIF8. AlphaScreen BAZ2B-H3K14Ac peptide displacement. Potency, µM (highest dose often 114 µM), inactives show at the highest dose activity change, negative = inhibition, most hits filed as inhibitors. 360,000 compounds, 4.4% hits. AID 504333; also: % is scaled to controls: 0 for no effect and ±100 for the full control effect; nearly all actives have a fitted effect of over 60% in size
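AlphaScreen displacement: compounds (up to 110uM) incubated 30 min at room temperature with a preformed 50 nM BAZ2B/50 nM biotinylated H3K14Ac peptide complex in PBS pH 7.4 with Tween-20. Donor and acceptor beads at 10 ug/mL final added, 20 min light-protected before reading.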
JMJD2A Tudor: inhibitors of human JMJD2A Tudor domain | O75164 | AlphaScreen JMJD2A-Tudor / H3K4me3 peptide binding | Potency, µM (series often up to 114 µM), without a hit: at the top dose activity change, negative = inhibition, most hits filed as inhibitors | 390,000 compounds, 4.4% hits | AID 504339; also: % is scaled to controls: 0 for no effect and ±100 for the full control effect; nearly all actives have a fitted effect of over 50% in size
* = called active by the depositor; ? = inconclusive; / = no result given; [ ] = dose if it differs, or a comment. Calls follow the shape of the dose curve; as a rule, active = well fitted curve in the direction sought with a large enough effect; inconclusive = small, poorly fitted or top-dose-only effect, or another doubt; inactive = no such curve, though single readings can be large; an effect the other way counts as inactive or inconclusive. Potency is read from the fitted curve at half-maximal effect.

SMILES	Sfp PPTase inh	G9a inh	HP1b binding inh	PLK1 PBD inh	BAZ2B block	JMJD2A Tudor
Cc1ccc(C(=O)Nc2ccccc2C(=O)NC(Cc2ccccc2)C(=O)O)cc1 (stereo not given)	-6%	-3%[59 µM]	29%	-11%	?	-8%[11.4 µM]
COc1ccc(OC2C=CC(C#Cc3ccc(Br)cc3)OC2CO)c(C(C)(C)C)c1 (stereo not given)	20%	/	/	/	/	/
COc1ccc(N2CCN(Cc3nc4ccsc4c(=O)[nH]3)CC2)cc1	-4%	?	7%	0%	?	56µM*
CSc1nc2c(c(=O)[nH]c(=O)n2C)n1C/C=C(\C)Cl	-21%	40µM*	-11%	-9%	-8%	-8%
CCOc1ccc(CNC(=O)Cn2nc(C)c3nn(-c4ccc(Cl)cc4)c(C)c3c2=O)cc1OC	/	6%[59 µM]	30%[57 µM]	/	3%	-10%
CCOc1cccc(-c2nn(-c3ccccc3)cc2/C=C(/C#N)C(=O)NCCCn2ccnc2)c1	?	?	?	0%	35µM*	?
CCCCc1cc2c(cn1)=C(OC(=O)c1cccs1)C(C)(OC(=O)CC)C(=O)C=2 (stereo not given)	-2%	/	/	/	/	/
CCN1c2ccccc2-c2nc(SCC(=O)Nc3cc(F)ccc3F)ncc2S1(=O)=O	/	14%[59 µM]	64%	/	20%	-5%
S=c1[nH]nc(-c2cc(-c3ccccc3)n[nH]2)n1/N=C/c1ccc(Br)s1	25µM*	28µM*	?	?	56µM*	?
O=C(N/N=C/c1cc(Cl)ccc1O)c1ccccc1Br	4%	-35%	23%	-18%	?	79µM*
O=S(=O)(c1cccc(F)c1)N1CCN(S(=O)(=O)c2ccc3c(c2)OCCO3)CC1	/	/	/	/	/	-19%
Cc1cccc(CNC(=O)c2cnc3c(-c4cccc(C)c4)c(C)nn3c2C)c1	/	41%[59 µM]	12%	/	1%	-23%
O=C(c1cc(-c2ccc(Cl)cc2)on1)N(Cc1ccc(F)cc1)Cc1ccco1	/	13%[59 µM]	64%	/	11%	4%
CCCc1[nH][nH]c(=O)c1C(c1cccc(Cl)c1)C(C#N)C#N (stereo not given)	-10%	79µM*	22%	11µM*	?	-29%
COC(=O)C1CN(C(=O)C(C)Oc2ccc(C)c(C)c2)c2ccccc2O1 (stereo not given)	5%	52%	45%	-6%	2%	-12%
CCN(CC)C(=O)C1CCN(Cc2ccc(OCc3ccccc3)c(OC)c2)CC1	-6%	50µM*	?	-2%	56µM*	11µM*
CSCCC1(C(=O)O)NC(c2ccccc2O)C2C(=O)N(C(C)C)C(=O)C21 (stereo not given)	79µM*	-7%	18%	?	?	?
Cc1cc(C)n2nc3nc(N4CCCCC4)nc(-c4ccco4)c3c2n1	?	4µM*	-14%	?	79µM*	?
CC(=O)Oc1ccc(Cn2c(C)c(C(=O)NCc3cccc(C(F)(F)F)c3)sc2=O)cc1	/	/	/	-4%	/	/
CCCCC[C@@H]1C=C(C(=O)O)[C@H](c2ccc(Br)cc2)N1S(=O)(=O)c1ccc(C)cc1	/	/	10%	?	/	-25%
N#Cc1nc(-c2ccc(Cl)cc2)oc1NCCc1ccccn1	10%	?	15%	-7%	6%	-11%
CN(C)c1ccc(NC(=O)c2ccc(N3CCOCC3)nc2)cc1	?	7.9µM*	-14%	-15%	?	?
COc1ccc(S(=O)(=O)Nc2ccc(N3CCOCC3)cc2)cc1[N+](=O)[O-]	-17%	45µM*	33%	-7%	-30%	-15%
CC(C)c1nnc(NC(=O)CS(=O)(=O)Cc2ccccc2)s1	-27%	/	0%	27µM*	?	-6%
COc1cccc(NC(=O)NC2(C(F)(F)F)Oc3ccccc3O2)c1	-7%	3.5µM*	20%	-8%	11%	71µM*
SMILES	Sfp PPTase inh	G9a inh	HP1b binding inh	PLK1 PBD inh	BAZ2B block	JMJD2A Tudor
COc1ccccc1C(=O)NCC1(N2CCN(C)CC2)CCCCC1	/	8%[59 µM]	54%	/	2%	4%
CCOc1ccc2c(c1)C(c1cccs1)=NNC(c1cccnc1)=N2	3%	-42%	-19%	-10%	71µM*	?
COc1cccc(CNc2ccc3[nH]c(=O)[nH]c3c2)c1OCc1ccccc1F	-13%	45µM*	32µM*	-5%	28µM*	45µM*
CN1CCN(CC(=O)n2c3c(c4ccccc42)CCCC3)CC1	-1%	40µM*	-9%	-5%	?	56µM*
COc1cc(C(CCN2CCOCC2)c2c(OC)cc(OC)c3c(-c4ccccc4)cc(=O)oc23)cc(OC)c1OC (stereo not given)	?	?	-20%	3%	/	79µM*
CN1CCN(C(=O)CSc2nnc(COc3ccccc3)o2)CC1	-16%	40µM*	15%	?	-2%	-6%
Cc1cc(NC(=O)CSc2nnc(-c3ccc([N+](=O)[O-])cc3)o2)no1	17%	77%	47%	-12%	22µM*	89µM*
CC(C)(C)c1csc(N/N=C/c2cccnc2)n1	-28%	?	2%	-17%	40µM*	?
O=C(COC(=O)c1ccccc1Br)NC1CCCC1	1%	40µM*	21%	-3%	-14%	3%
COc1cc(NC(=O)CCc2c(C)nn(-c3ccc4nncn4n3)c2C)cc(OC)c1OC	/	1%[59 µM]	23%[57 µM]	/	0%	4%
COc1ccc(CC(=O)NNC(=O)c2cc(C)[nH]n2)cc1	-15%	22%	15%	1%	-16%	?
COc1ccccc1-c1cncnc1NCc1cnc(C)cn1	79µM*	25%[0.501 µM]	/	/	/	/
O=C1NC(=O)C2(CCCc3ccc([N+](=O)[O-])cc32)N1 (stereo not given)	/	/	/	-6%	/	/
CCc1nn(CC(=O)NCCCOC)c(=O)c2cc3ccccc3n12	/	3%[59 µM]	38%	/	3%	8%
CCOC(=O)C1CCN(Cc2ccc(OCc3ccccc3)c(OC)c2)CC1	13%	50µM*	-2%	-12%	-32%	-6%

High-throughput results (PubChem BioAssay)
